From PubChem BioAssay (NCATS)
Inconclusive results are not listed. Calls of active or inactive are those of the source. Calls follow the shape of the dose curve; as a rule, active = well fitted inhibition curve with a large enough effect; inconclusive = small, poorly fitted or top-dose-only effect, or effect the other way; inactive = flat fitted curve, though single readings scatter.

Test: qHTS for Inhibitors of Plasmodium falciparum (GB4) proliferation (AID 504315); also: nearly all actives have a fitted effect of over 50% in size;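 as to activity change, negative = inhibition: 0% = DMSO vehicle and -100% = 0.29 µM artemisinin control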
Conditions: P. falciparum GB4 in erythrocytes, SYBR Green DNA, 72 h; series mostly up to 6.7 µM; activity change, negative = inhibition: at the top concentration
Method in brief: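 Parasite growth measured as SYBR Green DNA fluorescence (ex 485, em 535 nm) after overnight lysis following 72 h culture at 37 °C, 0.3% parasitemia, 2.5% hematocrit. Values normalized against DMSO and 0.29 uM artemisinin controls, with plate-stack correction.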
Potency is read from the fitted curve at half-maximal effect.

Activity change, negative = inhibition, inactive:
COc1cccc(CO[C@H]2C=C[C@@H](c3ccccc3)O[C@H]2COC(C)=O)c1 10.3%
COC1=C[C@H](C(=O)N[C@H]2CCCC[C@H]2NC(C)=O)[C@H](C)[C@@H](c2ccccc2)CC1=O -2.67%
CC(C)=CCN1C(=O)[C@@]2(CC(C)=C[C@@H](COCc3ccccc3)O2)c2ccccc21 -9.53%
CCN1C(=NCCCOC(C)C)N[C@@H](CCc2ccccc2)[C@H](C(=O)NCCCOC(C)C)[C@H]1C -8.89%
Cc1c(O)c(=O)ccn1Cc1ccccc1 5.54%
CCCCCCCC1=Cc2ccccc2C(CC(C)=O)N1C(=O)OC (stereo not given) -17.3%
CCc1cc2c(nc1CC)CCN(CCC(C)=NOC[C@@H](O)COCc1ccco1)C2 -13.8%
COc1cc(CO[C@H]2C=C[C@@H](c3ccccc3)O[C@H]2CO)cc(OC)c1 -2.99%
C=CCNC(=O)N1CCc2nc(-c3ccc(OC)cc3C)c3c(c2C1)CO[C@@H](c1ccccc1)C3 -2.89%
Cn1c(-c2ccccc2)c(O)c(=O)c2ccccc21 8.7%
COc1cccc([C@H]2Oc3ccc(OC)cc3C(=NO[C@H](C)c3cn([C@H](CO)Cc4ccccc4)nn3)[C@H]2O)c1 -1.44%
CNc1ccccc1C(=O)OCC(C)=O -2.12%
CC1=C2[C@H](O)[C@H]([C@@H](C)C(=O)NCCC(C)C)CC[C@@]2(C)C=CC1=O -3.51%
COC(=O)c1ccc(CN2C(=O)[C@]3(OCCC=C[C@@H]3C)c3cc(OC)ccc32)cc1 -3.05%
COc1cccc([C@@H]2Oc3ccc(OC)cc3C[C@@H]2OC(=O)N[C@H]2CCCc3ccccc32)c1 -13.7%
CCN1C(=NCc2cccc(C(F)(F)F)c2)NC(c2cccs2)C(C(=O)OC)=C1C (stereo not given) -5.25%
CC(C)[C@@H](OCc1ccccc1)[C@H](C)CON=C1[C@H]2CCn3c(=O)n(-c4ccccc4)c(=O)n3[C@@H]2[C@H](O)[C@@H]2O[C@H]12 4.15%
C=CCN1c2ccccc2[C@]23CCC(=O)N(CCOC)C2=NC(C(=O)OC)=C(C(=O)OC)[C@H]13 6%
CC1=C(C)CC(c2ccccc2)C(C(=O)c2ccccc2O)C1 (stereo not given) 4.19%
COc1ccc(O[C@H]2C=C[C@@H](c3ccccc3)O[C@H]2CON=C2c3cc(OC)ccc3O[C@H](c3cccc(OC)c3)[C@H]2O)cc1 -13.5%
COc1cccc([C@@H]2Oc3ccc(Br)cc3C(=O)[C@@H]2OC(=O)N[C@H]2CCCc3ccccc32)c1 -2.83%
CC(C)(C)OC(=O)N1CCC[C@@H]1C(O)(c1ccccc1)c1ccccc1 1.66%
C=CCN1C(=O)[C@]2(O[C@H](C)CC3=CCCC32)c2c(Br)cccc21 (stereo not given in full) -5%
N#CCCN(CC#Cc1ccccc1)OCc1ccccc1 5.39%
c1ccc(CCc2nc(-c3ccccc3)oc2NC2CCCCC2)cc1 -8.15%
CC(CCC(=O)OC[C@H]1O[C@H](C#Cc2ccccc2)C=C[C@H]1Oc1ccc(C)cc1)=NO[C@H](C)c1cn([C@@H]2COC[C@@H]2O)nn1 -7.13%
CC1(OC(=O)C2CCCC2)C(=O)C=C2C=C(c3ccsc3)N(C3CCCCC3)C=C2C1=O (stereo not given) 11.7%
CC1(C)CC(=O)C2=C(C1)O[C@@]1(c3ccsc3)Cc3cc(C#N)ccc3[C@H]2O1 -1.88%
Cc1ccc(S(=O)(=O)n2c3ccccc3c3nnc(C(=O)c4ccccc4)nc32)cc1 6.62%

Potency, inactive:
COC(=O)CCCC1=CC2=C(c3ccccc3)C(=O)C(C)(OC(=O)C3CCCC3)C(=O)C2=CN1Cc1ccc(OC)cc1 (stereo not given)
COC(=O)CCCC1=CC2=C(c3ccccc3)C(=O)C(C)(OC(=O)C3CCCC3)C(=O)C2=CN1c1ccc(OC)cc1 (stereo not given)
CCCCC1=CC2=C(c3ccco3)C(=O)C(C)(OC(=O)c3ccc(OC)cc3)C(=O)C2=CN1C(CO)CO (stereo not given)
CC1(OC(=O)C2CCCC2)C(=O)C=C2C=C(c3ccsc3)N(Cc3ccccc3)C=C2C1=O (stereo not given)

Potency, active:
COC(=O)C1=C(C(=O)OC)[C@@H]2N(CC=C(C)C)c3ccccc3[C@@]23CCC(=O)N(Cc2cccc(C(F)(F)F)c2)C3=N1 0.849 µM
CC(C)=CCCC(C)=CCN1C(=O)[C@]2(O[C@H](COc3ccccc3)CC3=CCCC32)c2c(Br)cccc21 (stereo not given in full) 1.51 µM
COC(=O)[C@]1(CC=Cc2ccccc2)C=C[C@@H](C)[C@H](c2ccccc2Br)N1C(=O)C(F)(F)F 1.69 µM
COc1ccc2c3c(c(=O)oc2c1)[C@H]1O[C@](CCCCN2C(=O)c4ccccc4C2=O)(Cc2cc(OC)c(OC)cc21)O3 2.69 µM
CC#C[C@H](C)[C@@H](OCOC)[C@H](C[C@H](C)Cc1cc(Br)cc(OCc2ccccc2)c1OC)OC 1.51 µM
O=C1CCCC=C1[C@@H](O)CCOC(c1ccccc1)(c1ccccc1)c1ccccc1 1.51 µM
COC(=O)C1=C(C(=O)OC)[C@@H]2N(C)c3ccc(OC)cc3[C@@]23C[C@@H](C(=O)OC)N(C(=O)NCCBr)C3=N1 2.13 µM
